Shown is part of a subset that was picked to be rich in hits.
ROC1-CUL1 inh: inhibitors of human ROC1-CUL1 ubiquitin ligase activity | in vitro K48 di-Ub FRET, acceptor:donor ratio, 45 min | inhibition, % at 10 µM | 140,000 tested, 0.6% active; in the data active = inhibition above about 25%
Target sequence (P62877 whole entry, looked up): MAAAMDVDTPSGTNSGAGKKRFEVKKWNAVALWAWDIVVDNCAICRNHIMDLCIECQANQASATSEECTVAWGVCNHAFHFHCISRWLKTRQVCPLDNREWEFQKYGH
Target sequence (Q13616 whole entry, looked up): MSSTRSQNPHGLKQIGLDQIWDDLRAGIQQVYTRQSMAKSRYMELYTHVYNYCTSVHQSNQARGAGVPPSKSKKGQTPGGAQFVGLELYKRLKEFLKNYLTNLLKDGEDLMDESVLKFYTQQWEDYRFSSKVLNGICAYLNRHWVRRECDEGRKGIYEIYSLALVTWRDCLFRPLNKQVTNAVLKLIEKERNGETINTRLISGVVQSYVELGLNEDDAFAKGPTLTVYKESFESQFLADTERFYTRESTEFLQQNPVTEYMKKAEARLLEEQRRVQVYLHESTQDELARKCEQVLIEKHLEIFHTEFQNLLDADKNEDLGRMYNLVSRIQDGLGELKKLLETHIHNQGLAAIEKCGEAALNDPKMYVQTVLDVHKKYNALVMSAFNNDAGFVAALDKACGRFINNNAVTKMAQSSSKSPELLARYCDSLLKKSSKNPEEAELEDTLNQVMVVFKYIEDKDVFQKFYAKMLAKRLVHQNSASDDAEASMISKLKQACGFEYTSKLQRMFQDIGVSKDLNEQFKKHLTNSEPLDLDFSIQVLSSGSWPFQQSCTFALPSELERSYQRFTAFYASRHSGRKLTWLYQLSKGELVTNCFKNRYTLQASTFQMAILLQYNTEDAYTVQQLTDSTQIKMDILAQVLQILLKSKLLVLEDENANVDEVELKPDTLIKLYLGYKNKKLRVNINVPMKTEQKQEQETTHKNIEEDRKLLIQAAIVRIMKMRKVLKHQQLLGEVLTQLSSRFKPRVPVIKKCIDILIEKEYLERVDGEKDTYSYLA
* hit, by the source's call.

Screening Cc1ccccc1Oc1ncccc1CNC1CCN(C)CC1 returned ROC1-CUL1 inh -10.
For Cc1ccc2occ(/C=N\NC(=O)COc3ccccc3-c3ccnn3-c3ccccc3)c(=O)c2c1 the results were ROC1-CUL1 inh 3.
Screening CCOc1ccccc1-c1nc(C(N)=O)c2c(n1)n(-c1ccc3c(c1)OCO3)c(=O)n2C returned ROC1-CUL1 inh 7.
Cc1ccc(C2=C/C(=C\c3c(Cl)cccc3Cl)C(=O)O2)cc1 was read as ROC1-CUL1 inh 2.
For O=C(Cn1nnnc1CN1CCOCC1)N1CCN(c2ccccc2)C(=O)C1 the results were ROC1-CUL1 inh 0.
For Cc1ccc(C)c(NC(=O)CCn2nc(C)c3c(C)n(-c4ccccc4)nc3c2=O)c1 the results were ROC1-CUL1 inh 34*.
CC1CCN(c2ncnc3sc(-c4ccccc4)cc23)CC1 was read as ROC1-CUL1 inh -4.
`CCn1c2ccccc2c2ccc(/C=N/NC(=O)c3ccc(O)cc3O)cc21` gave ROC1-CUL1 inh -9.
CCn1c(=O)n(CC)c2cc(N3CCCCC3)c(NC(=O)Nc3cc(Cl)ccc3OC)cc21 was read as ROC1-CUL1 inh -2.
O=C1C=Cc2ccc(N3CCOCC3)c3cccc1c23 was read as ROC1-CUL1 inh -6.
CCOc1ccc2nc3sc(C(=O)Nc4ccc(F)cc4)c(N)c3cc2c1 was read as ROC1-CUL1 inh -4.
Screening CCOC(=O)c1c2c(n(C)c1CNC(C)C)C(=O)C(=O)c1ccc(Br)cc1-2 returned ROC1-CUL1 inh 98*.
CCOC(=O)c1c(C(=O)OCC)c(C)n(-c2ccccc2C(=O)O)c1C was read as ROC1-CUL1 inh 36*.
Screening CCCC(C)NS(=O)(=O)c1ccc(OC)c(C(=O)N2CCC(C)CC2)c1 (centres undefined) returned ROC1-CUL1 inh 0.
Screening CC1CCN(C(=O)Cn2cc(SCc3ccccc3)c3ccccc32)CC1 returned ROC1-CUL1 inh 2.
For Cc1cc(C)nc(NS(=O)(=O)c2ccc(NC(=O)COc3ccc(Cl)cc3C)cc2)n1 the results were ROC1-CUL1 inh 3.
For O=C(Nc1nnc(COc2ccc(Cl)cc2)s1)C12CC3CC(CC(C3)C1)C2 the results were ROC1-CUL1 inh 4.
`COc1cc(Cl)c(C)cc1NC(=O)CSc1ncc(S(=O)(=O)c2ccc(C(C)(C)C)cc2)c(=O)[nH]1` gave ROC1-CUL1 inh 53*.
`Nc1c(C(=O)Nc2ccccc2C(=O)O)sc2nc3c(cc12)CCCCCC3` gave ROC1-CUL1 inh 9.
Screening COc1ccc(N2CCN(C3CC(=O)N(c4ccccc4Cl)C3=O)CC2)cc1 (centres undefined) returned ROC1-CUL1 inh 4.
CCCCC1(C)OC(=O)C(=Cc2ccc(-c3cc(C(=O)O)ccc3Cl)o2)C(=O)O1 (centres undefined) was read as ROC1-CUL1 inh 85*.
`CS(=O)(=O)C#Cc1ccccc1` gave ROC1-CUL1 inh 52*.
CN1C(=O)C2(OCCO2)c2cc(Br)ccc21 was read as ROC1-CUL1 inh -1.
Screening COc1cccc(-c2ccnc3c2c(=O)[nH]c(=O)n3Cc2ccccc2)c1 returned ROC1-CUL1 inh -2.
`Cc1ccccc1OCC(=O)NC(C)C(=O)N/N=C\c1ccc2c(c1)n(C)c(=O)n2C` (centres undefined) gave ROC1-CUL1 inh 9.
Screening CC1=NN(c2cccc(S(=O)(=O)O)c2)C(=O)C1 returned ROC1-CUL1 inh 7.
For O=C1NC(=S)N(c2cccc(Cl)c2Cl)C(=O)/C1=C/c1cn(Cc2ccc3ccccc3c2)c2ccccc12 the results were ROC1-CUL1 inh -15.
COc1cccc(-c2[nH]c3c(c2-c2c(-n4cccc4)n(C)c(=O)[nH]c2=O)c(=O)[nH]c(=O)n3C)c1 was read as ROC1-CUL1 inh 3.
Screening N#Cc1ccccc1CN1C(=O)S/C(=C\c2ccc(-c3ccc(C(=O)O)c(Cl)c3)o2)C1=O returned ROC1-CUL1 inh 0.
`COc1ccc(C2C3=C(N=c4s/c(=C/c5ccc(C(=O)O)cc5)c(=O)n42)c2ccccc2CC3)cc1` (centres undefined) gave ROC1-CUL1 inh 76*.
`CCc1ccc(C(=O)Nc2ccccc2N2CCN(C(=O)c3ccccc3)CC2)cc1` gave ROC1-CUL1 inh -2.
For CCOc1ccc(/C=c2/sc3n(c2=O)C(c2cc(OC)ccc2OC)C2=C(N=3)c3ccccc3CC2)cc1 (centres undefined) the results were ROC1-CUL1 inh 7.
Screening O=C1NC(c2ccccc2)(C(F)(F)F)NC2Sc3ccccc3N12 (centres undefined) returned ROC1-CUL1 inh 2.
`COc1ccc(F)cc1S(=O)(=O)N(C)C1CCCCC1` gave ROC1-CUL1 inh -1.
`C=CCOc1c(Br)cc(/C=C2\SC(=O)N(Cc3ccc(F)cc3)C2=O)cc1OCC` gave ROC1-CUL1 inh -2.
For NC(=O)Cn1cc(/C=C2\SC(=Nc3ccccc3)N(C3CCCC3)C2=O)c2ccccc21 the results were ROC1-CUL1 inh -6.
`CCSc1nnc(NC(=O)/C=C/c2ccco2)s1` gave ROC1-CUL1 inh 1.
COc1cccc(C=Nc2ccc(C(N)=O)cc2)c1O was read as ROC1-CUL1 inh 3.
Screening COCCn1c(-c2ccccn2)nc2cc(NC(C)=O)cc(C(=O)NCCc3ccc(F)cc3)c21 returned ROC1-CUL1 inh 9.
`Cc1ccc(NC(=O)CN2C(=O)c3ccc4c5c(ccc(c35)C2=O)CC4)cc1` gave ROC1-CUL1 inh 38*.
`CCOC(=O)c1c(NC(=O)CCCC(=O)O)sc(C)c1-c1ccc(F)cc1` gave ROC1-CUL1 inh 3.
For CCNC(=O)C1CCCN(c2nn3cc(-c4ccc(C)cc4)nc3s2)C1 (centres undefined) the results were ROC1-CUL1 inh -3.
For Nc1cc(S(N)(=O)=O)ccc1Cl the results were ROC1-CUL1 inh 3.
For Oc1cc(-n2cccn2)c(O)c2ccccc12 the results were ROC1-CUL1 inh 42*.
`COC(=O)c1ccccc1NC(=O)COc1ccc(C2CCCCC2)cc1` gave ROC1-CUL1 inh -4.
Screening Cc1ccc(CC(=O)Nc2ccc(S(=O)(=O)NC(C)(C)C)cc2)cc1 returned ROC1-CUL1 inh -7.
For O=C(O)c1cc2oc3ccccc3c3ccccc3oc2cc1C(=O)Nc1cccc(Cl)c1 the results were ROC1-CUL1 inh 40*.
`O=C(N/N=C/c1cc([N+](=O)[O-])ccc1O)c1ccc(C(=O)N/N=C/c2cc([N+](=O)[O-])ccc2O)o1` gave ROC1-CUL1 inh 98*.
Screening O=C1S/C(=C\c2ccccc2C(F)(F)F)C(=O)N1c1ccc(Cl)cc1 returned ROC1-CUL1 inh 11.
`O=C(c1ccc(Cl)cc1)N1N=C(c2ccc([N+](=O)[O-])cc2)CC1(O)C(F)(F)F` (centres undefined) gave ROC1-CUL1 inh -1.
Screening O=C(NC(=S)NCCC1=CCCCC1)c1cccs1 returned ROC1-CUL1 inh 2.
Screening CC(/C=C1\SC(=S)N(c2ccc(C(=O)O)cc2)C1=O)=C\c1ccccc1 returned ROC1-CUL1 inh 106*.
For Cc1ccc(C(=O)Nc2ccc(F)cc2)cc1S(=O)(=O)N1CCOCC1 the results were ROC1-CUL1 inh -4.
CCOC(=O)c1sc(NC(=O)C(F)(F)F)c(C#N)c1C was read as ROC1-CUL1 inh 8.
Screening CC(=O)c1sc2c(c1OC(=O)c1cccc([N+](=O)[O-])c1)c(=O)n(-c1ccccc1)c(=S)n2-c1ccccc1 returned ROC1-CUL1 inh -4.
Cc1ccc(CN2C(=O)S/C(=C\c3ccc(-c4ccc(C(=O)O)c(Cl)c4)o3)C2=O)cc1 was read as ROC1-CUL1 inh 69*.
CN(C)CC/C=C1/c2cc(Br)ccc2CSc2ccccc21 was read as ROC1-CUL1 inh -7.
`CCOC(=O)c1ccc(-c2ccc(/C=C3\C(=O)NN(c4ccc(Br)c5ccccc45)C3=O)o2)cc1` gave ROC1-CUL1 inh 9.
COc1cc(CNc2ccc(N3CCCCC3)cc2)cc(Cl)c1OCc1cccs1 was read as ROC1-CUL1 inh -1.
Screening O=C(N/N=C/c1cccc(Cl)c1Cl)c1ccc(Br)cc1 returned ROC1-CUL1 inh 0.
Screening O=C(Cc1c[nH]c2ccccc12)NCC1Cc2c(F)ccc(-c3ccncc3)c2O1 (centres undefined) returned ROC1-CUL1 inh -3.

Compound activity: PubChem BioAssay, Pan Lab, Icahn School of Medicine at Mount Sinai
